# Compounds with a hit are over-represented: about 2.4% of the library has one in this group of screens.
# D2 ag-1: human D2 receptor agonism in beta-arrestin assay. DiscoveRx PathHunter D2 beta-arrestin, luminescence, 90 min; 100% = 57 uM dopamine signal. hit rate 0.084% among 360,000. activation, % (concentration not given with the values). P14416; in the data active means activation above about 40%; inconclusive means between about 15% and that limit
# Target sequence (P14416 whole entry, looked up): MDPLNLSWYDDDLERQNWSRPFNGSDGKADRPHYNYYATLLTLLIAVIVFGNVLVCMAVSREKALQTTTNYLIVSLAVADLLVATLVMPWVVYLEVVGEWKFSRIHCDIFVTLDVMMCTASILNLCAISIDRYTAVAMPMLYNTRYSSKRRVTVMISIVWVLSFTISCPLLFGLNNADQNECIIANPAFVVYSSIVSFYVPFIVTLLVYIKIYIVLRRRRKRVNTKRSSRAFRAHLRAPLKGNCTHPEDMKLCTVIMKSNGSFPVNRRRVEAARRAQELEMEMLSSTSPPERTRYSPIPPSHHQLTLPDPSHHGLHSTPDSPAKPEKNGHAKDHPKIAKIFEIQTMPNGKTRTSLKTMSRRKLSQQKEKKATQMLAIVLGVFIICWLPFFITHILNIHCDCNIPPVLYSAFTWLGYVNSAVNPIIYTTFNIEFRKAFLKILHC
#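 DiscoveRx PathHunter D2 beta-arrestin cells (2,100/well) attached overnight, then compound-stimulated 90 min at 37 C in HBSS/10 mM HEPES/0.1% Tween-20 buffer; beta-galactosidase complementation read by luminescence after 1 h at ambient temperature. Dopamine 57 uM final (EC100) as control.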
# D2 PAM-1: potentiates the human D2 dopamine receptor allosterically. AID 624464. hit rate 0.23% among 360,000. DiscoveRx D2 beta-arrestin cells, luminescence, 90 min; 100% = 57 uM dopamine signal. P14416. potentiation, % (no concentration beside the values); in the data active means potentiation above about 50%; inconclusive means mostly about 30% to 49%
#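 PathHunter D2 cells, attached overnight at 37 deg C, received compound in DMSO plus dopamine at EC20 (50 nM final) for 90 min at 37 deg C. Beta-arrestin recruitment was read as luminescence after 1 h with detection reagent at ambient temperature.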
# D2 PAM-2: positive allosteric modulators of human D2 dopamine receptor | hit rate 0.34% among 340,000 | AID 485347 | P14416 | potentiation, % at 10 µM | HEK293 T-REx D2, calcium flux, EC20 dopamine potentiation;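 active means potentiation over 3 SD above the plate norm, cut at about 30% in these data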; further: 0% is about no effect
#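 Primary screen. Calcium kinetics in induced HEK293 T-REx D2 cells: compound pre-addition 180 s, EC20 dopamine, 180 s more.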
# D2 antagonist: D2 dopamine receptor (human) antagonism; HEK293 TREx D2 cells, calcium flux, dopamine EC80; inhibition, % at 10 µM; hit rate 2% among 340,000; in the data active means inhibition above about 30%; inactive means below that, where a call was filed; further: 0% is about no effect
#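 Read-out: kinetic calcium fluorescence (1 cycle/s) in inducible HEK293 T-REx D2 cells after an EC80 dopamine addition that followed 180 s compound preincubation. Loss of the dopamine response indicates antagonism.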
# D2 ag-2: agonists of human D2 dopamine receptor. P14416. HEK293 T-REx D2 cells, calcium flux agonist mode. hit rate 0.53% among 340,000. activation, % at 2 µM;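 active means activation over 3 SD above normal in the single-dose calcium agonist read, cut at about 30% in these data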; further: 0% is about no effect
#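 Calcium-flux readout, 1 cycle/sec over 180 s following compound pin transfer, in inducible HEK293 Trex D2 cells (force-coupled); dopamine controls included. Positive calcium responses during this window marked compounds as potential agonists.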
# D3 ag: activates human D3 dopamine receptor beta-arrestin recruitment | hit rate 4% among 2,300 | AID 720506 | DiscoveRx D3 beta-arrestin cells, luminescence, 90 min | shares compounds with D2 ag-2 | Potency, µM (doses to about 76.9 µM), inactives show at the highest dose activation, usual class: activators;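 further: potency means the concentration at half of the fitted maximal effect; 100% = dopamine control response; nearly all actives have a fitted effect of over 70% in size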
# D2 ag-3: activates human D2 dopamine receptor in D3 counterscreen; shares compounds with D2 ag-2; hit rate 5.9% among 2,300; Potency, µM (highest dose often 76.9 µM), without a hit: at the top dose activation, usual class: activators; AID 720507; DiscoveRx PathHunter D2 beta-arrestin, luminescence, 90 min; response scale: percent relative to full dopamine signal; further: potency means the concentration at half of the fitted maximal effect; % of control where 0% means no effect; nearly all actives have a fitted effect of over 70% in size
# * = called active by the depositor; ? = inconclusive; / = no result shown. Unless noted, the call rests on the fitted dose curve; in most records, active means well fitted activation curve with a large enough effect; inconclusive means small, poorly fitted or top-dose-only effect; inactive means flat fitted curve, though single readings scatter.
SMILES,D2 ag-1,D2 PAM-1,D2 PAM-2,D2 antagonist,D2 ag-2,D3 ag,D2 ag-3
CCc1cccc(NC(=O)c2ccc(CNS(=O)(=O)c3ccc4c(c3)C(C)(C)C(=O)N4C)cc2)c1,/,/,1,/,0,/,/
O=c1c2ccccc2[nH]c(=S)n1CCCN1CCN(c2ccccc2F)CC1,?,-12,-29,81*,71*,14%,26%
COCCN(C(=O)C1CCN(C(=O)c2ccccc2C)CC1)c1c(N)n(CC(C)C)c(=O)[nH]c1=O,0,-4,5,-6,0,-1%,-2%
Cc1c(-c2cccc(NC(=O)Nc3ccccc3)c2)nc2ncccn12,/,/,-6,/,1,/,/
O=C(c1ccc(CSc2nc3ccncc3n2Cc2ccccc2F)cc1)N1CCCCC1,/,/,-5,/,0,/,/
O=C(CN1CCc2ccccc2C1)Nc1cccc(S(=O)(=O)N2CCCC2)c1,0,-9,-24,49*,53*,?,?
O=C(CSc1nnc(-c2cccc(Br)c2)o1)N1CCOCC1,-1,5,2,13,0,-4%,3%
CCOc1cc(C)ccc1OCc1nnc(SCC(=O)c2cccc([N+](=O)[O-])c2)n1CC,-2,-10,10,-15,-1,/,/
CCN(c1ccccc1)S(=O)(=O)c1ccc(F)cc1,-1,-5,-2,2,-1,/,/
CCCN1C(=O)CSC1=Nc1ccccc1,1,-9,3,5,1,/,/
Cc1cc(NC(=O)c2ccco2)ccc1-n1cnnn1,-1,5,/,/,/,0%,-1%
COc1ccc(C2Nc3ccccc3NC3=C2C(=O)CC(C)(C)C3)cc1OC (stereo not given),8,-6,-4,38*,0,-1%,-1%
CCOC(=O)N1CCC(NCCNC(=O)c2ccccc2Cl)CC1,2,-1,3,56*,0,-14%,12%
CC(=O)Nc1ccc(S(=O)(=O)N2CCN(c3cc(C(F)(F)F)ccn3)CC2)cc1,5,-9,-7,4,0,/,/
COC(=O)c1ccc(/C=C/C(=O)c2ccc(OC)c(OC)c2)cc1,-2,-33,-5,-10,1,/,/
Fc1ccc(NC(=S)NC2CCN(Cc3ccccc3)CC2)cc1,-2,25,/,/,/,/,/
Nc1nc(CN2CCCCCC2)nc(Nc2ccccc2)n1,0,-4,7,10,-1,/,/
O=C(Nc1cccc(C(=O)N2CCOCC2)c1)c1ccc([N+](=O)[O-])cc1,0,2,-4,-1,39*,?,3%
O=C(O)CCn1cc(-c2ccc(F)cc2)nc1-c1ccncc1,-1,-7,/,/,/,-13%,-5%
Cc1ccc(NC(=O)C(=O)NCCc2sc(-c3ccc(Cl)cc3)nc2C)cc1C,/,/,5,/,/,/,/
COc1cc(O)c(C(CCN2CCN(c3ccccc3)CC2)c2ccc3c(c2)OCO3)c(OC)c1 (stereo not given),1,-19,-24,75*,25,-5%,5%
CCCCN(C)CCNC(=O)c1ccc2c(c1)NC(=O)C(N1CCCCC1)S2 (stereo not given),-1,-42,-21,73*,50*,?,15%
COc1ccccc1N1CCN(C(=O)CSc2nc(-c3ccc(C(C)C)cc3)no2)CC1,/,/,3,/,0,/,/
O=C(CCCCCNC(=O)c1ccccc1Br)N=Nc1c(O)[nH]c2ccccc12,6,-7,7,5,28,-2%,5%
COc1ccc(CCNC(=O)c2cnc3ccc(C)cn3c2=O)cc1,/,/,6,/,0,/,/
SMILES,D2 ag-1,D2 PAM-1,D2 PAM-2,D2 antagonist,D2 ag-2,D3 ag,D2 ag-3
COc1ccccc1CNC(=O)C1CCN(S(=O)(=O)c2c(C)noc2/C=C/c2c(C)cc(C)cc2C)CC1,/,/,-3,/,0,/,/
COc1ccc(/C=N/NC(=O)c2nnn(-c3nonc3N)c2-c2cccc(OC)c2)cc1,2,2,22,34*,5,8%,-1%
CC(NS(=O)(=O)c1ccc(OCC(=O)N2CCOCC2)c(Cl)c1)c1ccccc1 (stereo not given),-1,-4,-2,3,0,/,/
COc1ccccc1NC(=O)c1nnn(CC(=O)Nc2ccccc2)c1N,-1,-2,3,14,0,/,/
c1ccc(CN2CCN(c3ncccn3)CC2)cc1,56*,?,-25,84*,86*,?,2.5µM*
COc1cc(NC(=O)CCc2nnc3ccc(NCc4ccco4)nn23)cc(OC)c1,-1,0,1,4,52*,11%,15%
CC(=O)N1CCN(S(=O)(=O)c2cccc(C(=O)OCC(=O)N(CCC#N)c3ccc(F)cc3)c2)CC1,-3,-4,14,7,0,-8%,-4%
CC(C)c1ccc(NC(=O)c2cc3c(=O)[nH]c4ccccc4c3n2C)cc1,/,/,1,/,1,/,/
COc1ccc(-c2noc(N3CCC(C(=O)N4CCN(c5cccc(OC)c5)CC4)CC3)n2)cc1,/,/,-4,/,0,/,/
O=c1n(CCCN2CCN(c3cccc(Cl)c3)CC2)nc2ccccn12,-4,-25,-23,52*,41*,-7%,7%
CN(CC(=O)NNC(=O)CNC(=O)c1cccs1)S(=O)(=O)c1ccc(Cl)cc1,2,-28,-4,10,42*,-5%,5%
CC(=O)c1ccc2noc(-c3ccc(Cl)cc3)c2c1,?,?,-3,-16,-1,/,/
CCCC(C)NC(=O)c1cc(S(=O)(=O)N2CCCCCC2)ccc1OC (stereo not given),-2,0,4,-12,1,-5%,0%
CCc1ccccc1NC(=O)Cn1c(=O)n(CCCCCC(=O)NCc2ccc(C)cc2)c(=O)c2sccc21,/,/,8,/,0,/,/
Cc1ccccc1CNC(=O)Cn1c(=O)c2cccn2c2cccnc21,/,/,2,/,1,/,/
CCOc1ccc(S(=O)(=O)NCCC2=CCCCC2)c2ccccc12,1,-10,-19,17,2,-3%,4%
Cc1cccc(N2CCN(C3(c4ccccc4)C(=O)c4ccccc4C3=O)CC2)c1C,/,/,-3,/,0,/,/
CCCOc1ccc(Oc2nc(NC)nc(N3CCOCC3)n2)nn1,/,/,9,/,0,/,/
